Whole data set: some 5,800 sequences, median “enrichment r” near 0.68, cut for the highest 2% near 11. The list is a sample of the results.
T1: UNK ZnF1-6 (called full-length) (human, UniProt Q9C0B0 30-357)
T1 sequence: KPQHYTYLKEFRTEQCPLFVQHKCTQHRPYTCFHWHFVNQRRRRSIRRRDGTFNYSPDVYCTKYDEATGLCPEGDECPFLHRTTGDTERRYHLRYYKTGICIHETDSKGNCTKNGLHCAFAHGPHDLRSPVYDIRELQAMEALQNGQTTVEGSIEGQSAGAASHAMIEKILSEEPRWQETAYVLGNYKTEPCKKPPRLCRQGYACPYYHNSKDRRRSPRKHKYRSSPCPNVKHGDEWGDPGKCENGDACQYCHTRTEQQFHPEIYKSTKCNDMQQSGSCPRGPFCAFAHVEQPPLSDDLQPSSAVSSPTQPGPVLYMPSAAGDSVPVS

B1: chr12:76028832:76028933:-|3pUTR|ENSG00000139289|msi1|total|mutant (ssRNA)
RNA: GGGAGUUCUACAGUCCGACGAUCAAAGGAAAAGACUGGAUAAACACAGGAUUUUCAGUAAGAAAACAACCCCAGUCUUGUCUCCGAAGCCACUUGUUGAGGAGUCUGUUGGGGGAAAAAAGAGGAUAUGCUUUUAAAGGCCGACAACAGAGGAUUGAGCAUCA
B2: chr3:27418507:27418620:-|CDS|ENSG00000033867|unk|FALSE|bound_elsewhere (ssRNA)
RNA: GGGAGUUCUACAGUCCGACGAUCUGAUGUAGCUUAUAAAGCAAAAGACAGAAAUGACCUCUUAUCUGGAAUUGAUGAAUUUUUAGAUCAAGUAACUGUCCUACCUCCAGGAGAGUGGGAUCCUUCUAUACGCAUAGAACCACCCAACAGAGGAUUGAGCAUCA
B3: chr11:35619468:35619569:+|CDS|ENSG00000179431|unk|FALSE|unique (ssRNA)
RNA: GGGAGUUCUACAGUCCGACGAUCCCCCCUCCGGGAUGCCGGGGGUGAGCUGGCCAACCUCAGCCAGGCGGAGCUGGUGGACCUAGUACAAUGGACCGACUUAAUCCUUUUCGACUACCUGACGGCCAACUUCGACCGGCUCGUCAACAGAGGAUUGAGCAUCA
B4: chr5:91369659:91369760:-|3pUTR|ENSG00000113369|msi1|total|mutant (ssRNA)
RNA: GGGAGUUCUACAGUCCGACGAUCUCAGCAUUUUCCAAGGUACCAAGUGUACUUAUUUUGUUGUUGUUGUUGUUGUUGUAUUUCCGAAGGAAUUCAGCUCUGAUGUUUUUAAAGAAAACCAGCAUCUCUGAUGUUGCAACAUACCAACAGAGGAUUGAGCAUCA
B5: chr9:35056615:35056731:-|3pUTR|ENSG00000165280|msi1|FALSE|unique (ssRNA)
RNA: GGGAGUUCUACAGUCCGACGAUCCCCUAUCCAACCUGGGUAGGUGGGUAGGGGCCACAGUUGCUGGAUGUUUAUAUAGAGAGUAGGUUGAUUUAUUUUACAUGCUUUUGAGUUAAUGUUGGAAAACUAAUCACAAGCAGUUUCCAACAGAGGAUUGAGCAUCA
B6: chr6:149379354:149379455:+|CDS|ENSG00000055208|msi1|FALSE|bound_elsewhere (ssRNA)
RNA: GGGAGUUCUACAGUCCGACGAUCAGGGGUGGUGUCCCCUACCUUUGAACUUACAAAUCUUCUUAAUCAUCCUGAUCAUUAUGUAGAAACCGAGAAUAUUCAGCACCUCACGGACCCUACAUUAGCACAUGUGGAUAGAAUAAGCAACAGAGGAUUGAGCAUCA
B7: chr17:81921741:81921842:-|3pUTR|ENSG00000197063|msi1|total|mutant (ssRNA)
RNA: GGGAGUUCUACAGUCCGACGAUCAAUUAUAUGUUUAAAAGUUAAAGAAAAAAGAGCUGCAGAGUAUUUAUAAAACUGUCUUUCCGAAAAAAAACAAGCAAGAAGACCAUUUGACCAUAUGAAUGGAAAAGGGAAGAAAGUAUACAACAGAGGAUUGAGCAUCA
B8: chr1:110947961:110948399:-|CDS|ENSG00000121931|control|control|control (ssRNA)
RNA: GGGAGUUCUACAGUCCGACGAUCAAGUCAUUUCUUCAAUAAAAAUUAUACCGAAGAUAUUUUCCCAGUGACACCACCGGAGUUAGAAGAAACCAUUCGAGAUGAAAAAAUAAGAAGACUUAAGCAGGUGCUGAGAGAGAAAGACAACAGAGGAUUGAGCAUCA
B9: chrX:153456492:153456651:-|CDS|ENSG00000213397|control|control|control (ssRNA)
RNA: GGGAGUUCUACAGUCCGACGAUCAUGGAGCACUUCGAGGACACCAGGGAGAAGAACGAGGCCUUGCUGGGGGAGCUCUUCUCUAGCCCCCACCUGCAGAUGCUCCUGAAUCCAGAGUGCGACCCGUGGCCCCUGGACAUGCAGCAACAGAGGAUUGAGCAUCA
B10: ENSG00000130720:stop:overlap|stop_codon|ENSG00000130720|stop_codon|NA|stop_codon (ssRNA)
RNA: GGGAGUUCUACAGUCCGACGAUCGCUGGCAGUACUCACUCAAGUUCUCUGAGAUGAAGAUCCGGCCGGUCCGGGAGGACCGCUAGACUGGUGCACCUUGUCCUUGGCCCUGCUGGUCCCUGUCGCCCCAUCCCCGACCCCACCCAACAGAGGAUUGAGCAUCA
B11: chr3:89481969:89482070:+|3pUTR|ENSG00000044524|msi1|total|mutant (ssRNA)
RNA: GGGAGUUCUACAGUCCGACGAUCAUAUGUGUUUACUUUAAACUUGUCUUUUCAAAAUAUUACUCAGUUUAUGUUGUACAAUGCCGAUGGCCUCUUACUAAUGUAAAAUGAUUUGCCGUGGAAACAUUUAUAUUUUUAUAAUAACAACAGAGGAUUGAGCAUCA
B12: chr4:123402332:123402450:+|CDS|ENSG00000164056|unk|total|mutant (ssRNA)
RNA: GGGAGUUCUACAGUCCGACGAUCGACGAAGGGGAUUCCUAUUCAGAUAAUCCUUGCUCCUGUUCACAAUCACACUGCUGCUCCCGAUACCUGUGUAUGGGAGCCAUGUCUUUAUUUUUACCUUGCUUACUCUGUUAUCCUCCUCAACAGAGGAUUGAGCAUCA
B13: chr1:198253062:198253183:+|CDS|ENSG00000151414|unk|total|mutant (ssRNA)
RNA: GGGAGUUCUACAGUCCGACGAUCAUGGGCUAUAAUACAUCCGCCAACUUUCGAACCGAAAAGAAAAUUGGUCGCGGACAAUUCCGUGAAGUUUACCGAGCAGCCUGUCUCUUGGAUGGAGUACCAGCCGCUUUAAAAAAAGUGCAACAGAGGAUUGAGCAUCA
B14: chr6:144852070:144852171:+|3pUTR|ENSG00000152818|unk|FALSE|unique (ssRNA)
RNA: GGGAGUUCUACAGUCCGACGAUCAAGUCCUUAAUAGUUCUUGAAACUCCUAGUUGUUUUCUUGUUGAAAGCAGACACACAUUUAGUGCACGGCUUAUUUUACCUUUCGGGUGAAAGAUCAGAUGUUUUUAUACCCUUCACUUGCAACAGAGGAUUGAGCAUCA

biological target: T1, UNK ZnF1-6 (called full-length); assay: nsRBNS (natural sequence RNA bind-n-seq); RBNS binding buffer (assumed for nsRBNS): 25 mM Tris pH 7.5, 150 mM KCl, 3 mM MgCl2, 0.01% Triton X-100, 500 ug/ml BSA, 20 U/ml SUPERase-In, 4 C; UNK is unkempt and MSI1 is Musashi-1; names of the RNAs are library labels; protein concentration not given here; high values mean tight binding

Row | Binder | binding signal [enrichment R]
1 | B1 | 0.52
2 | B2 | 0.413
3 | B3 | 0.618
4 | B4 | 0.292
5 | B5 | 0.815
6 | B6 | 0.615
7 | B7 | 0.865
8 | B8 | 0.797
9 | B9 | 0.759
10 | B10 | 1.34
11 | B11 | 0.702
12 | B12 | 0.585
13 | B13 | 0.411
14 | B14 | 0.969
